# Data as given in PubChem BioAssay (NCI).
# Compounds without any hit were thinned out: in the full panel of roughly 79,000, 15% have a hit. A number with no mark means an inactive call. Activity calls are given as the source filed them. Rule as the data show it: active = growth inhibition above about 70%; inactive = the rest.
# Legend:
# [1] = NCI Yeast Anticancer Drug Screen. Data for the rad50 strain (AID 155);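 also: 0% = growth of vehicle-only cultures of the same strain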; conditions: S. cerevisiae rad50 strain growth inhibition, stronger effect = higher value
# How it was run: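 Cells are treated with compound, grown, and their growth is then scored against vehicle-only cultures of the same repair-deficient yeast strain.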
# [2] = NCI Yeast Anticancer Drug Screen. Data for the mec2-1 strain (AID 157); conditions: S. cerevisiae mec2-1 strain, stronger effect = higher value
# How it was run: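 Cells of the genetically defined mec2-1 yeast strain are incubated with test compound. Inhibition of growth is calculated against vehicle-treated controls.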
# [3] = NCI Yeast Anticancer Drug Screen. Data for the sgs1 mgt1 strain (AID 161);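 also: 0% = growth of cultures given vehicle only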; conditions: S. cerevisiae sgs1 mgt1 strain, stronger effect = higher value
# How it was run: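 Read-out: growth inhibition vs vehicle controls. Cells: mutant yeast strain deficient in DNA damage repair.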
# [4] = NCI Yeast Anticancer Drug Screen. Data for the cln2 rad14 strain (AID 165);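 also: 0% = growth equal to vehicle treated cultures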; conditions: S. cerevisiae cln2 rad14 strain, stronger effect = higher value
# How it was run: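 The screen exposed genetically defined yeast (cln2 rad14) to test compounds and scored growth inhibition relative to vehicle-treated controls.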
# [5] = NCI Yeast Anticancer Drug Screen. Data for the bub3 strain (AID 167); conditions: S. cerevisiae bub3 mutant strain, stronger effect = higher value
# How it was run: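 Part of a panel of yeast mutants defective in DNA damage repair or cell cycle regulation. Each strain is grown with compound, and inhibition is calculated relative to solvent-treated cultures.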
# [6] = NCI Yeast Anticancer Drug Screen. Data for the mlh1 rad18 strain (AID 175); conditions: S. cerevisiae mlh1 rad18 strain growth inhibition, stronger effect = higher value
# How it was run: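 Compound-treated yeast growth, normalised to vehicle controls. Strain bears defined DNA repair mutations.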
# [7] = at 5.0 µM (retest, dose inferred, filed as 0.5)
# [8] = at 50.0 µM (retest, dose inferred, filed as 5.0)
SMILES,"growth inhibition [1, 7]","growth inhibition [1, 8]",growth inhibition ([1]; at 50.0 µM),"growth inhibition [2, 7]","growth inhibition [2, 8]",growth inhibition ([2]; at 50.0 µM),"growth inhibition [3, 7]","growth inhibition [3, 8]",growth inhibition ([3]; at 50.0 µM),"growth inhibition [4, 7]","growth inhibition [4, 8]",growth inhibition ([4]; at 50.0 µM),"growth inhibition [5, 7]","growth inhibition [5, 8]",growth inhibition ([5]; at 50.0 µM),"growth inhibition [6, 7]","growth inhibition [6, 8]",growth inhibition ([6]; at 50.0 µM)
Cc1ccnc2c1ccc1c(C)ccnc12,10%,98% (active),99% (active),-17%,99% (active),99.1% (active),14%,99% (active),99.2% (active),-21%,97% (active),98.5% (active),-25%,98% (active),99.1% (active),1%,98% (active),99% (active)
COC/C=N/Nc1ccc([N+](=O)[O-])cc1,90% (active),98% (active),98.6% (active),45%,98% (active),98.3% (active),90% (active),98% (active),98% (active),46%,98% (active),98.5% (active),94% (active),98% (active),99% (active),90% (active),98% (active),98.5% (active)
CN(C)CC(CN(C)C)C(=O)c1ccc(Oc2ccc(Cl)c(Cl)c2)cc1,18%,96% (active),93.9% (active),8%,97% (active),96.8% (active),29%,98% (active),96.7% (active),4%,95% (active),93.5% (active),6%,98% (active),94.8% (active),21%,96% (active),96.3% (active)
COC1(OC)OC2=C(OC1(OC)OC)c1ccccc1C2=O,8%,12%,37.9%,9%,14%,-13.1%,5%,7%,-11.8%,5%,3%,-15.2%,4%,8%,-16.6%,14%,12%,-55.2%
O=C1C=CC(=O)N1C1CCCCC1,93% (active),99% (active),99.6% (active),60%,100% (active),99.7% (active),95% (active),99% (active),99.5% (active),30%,99% (active),99.8% (active),90% (active),99% (active),99.7% (active),98% (active),99% (active),99.6% (active)
O=C1C=CC(=O)c2c(O)c(N3CCC[C@H]3CO)c(Cl)c(O)c21,20%,90% (active),61.2%,14%,90% (active),78.9% (active),19%,95% (active),23.9%,13%,51%,20%,25%,97% (active),34.5%,31%,90% (active),41.6%
N#CSc1cc(SC#N)c2ccccc2c1N,0%,-3%,70.2% (active),-2%,-12%,62.9%,3%,-9%,57.9%,1%,-27%,-1.2%,19%,28%,81% (active),8%,-2%,63.5%
O=C(CC1(O)C(=O)Nc2c(Cl)cc(Cl)cc21)c1ccc(Br)cc1 (configuration not stated),3%,3%,93.1% (active),-9%,-9%,92% (active),-23%,-23%,92% (active),-8%,-8%,91.8% (active),7%,7%,94.3% (active),-1%,-1%,92.7% (active)
c1cc[c]([Sn]([NH]c2ncnc3[nH]cnc23)([NH]c2ncnc3[nH]cnc23)[c]2ccccc2)cc1,-10%,93% (active),71% (active),-6%,95% (active),47.6%,2%,96% (active),58.3%,-2%,73% (active),29.4%,-4%,95% (active),57.4%,-7%,94% (active),89.2% (active)
CC(=O)C1C(S)CC2C3CC=C4CC(O)CCC4(C)C3CCC21C (configuration not stated),1%,98% (active),98.8% (active),7%,98% (active),98.5% (active),-8%,98% (active),98.7% (active),-7%,98% (active),98% (active),8%,98% (active),50.9%,0%,98% (active),98.8% (active)
Nc1c(-c2c(Cl)cccc2Cl)[n+]([O-])c2ccccc2[n+]1[O-],26%,99% (active),75% (active),29%,99% (active),38.9%,44%,100% (active),74.7% (active),28%,99% (active),69.3%,45%,99% (active),66.8%,72% (active),99% (active),88.8% (active)
CN(C)CCOc1ccc2c(c1)C(=O)/C(=C\c1ncc([N+](=O)[O-])n1C)C2,31%,73% (active),54.1%,21%,89% (active),80.3% (active),21%,67%,77.4% (active),22%,46%,59%,21%,95% (active),34.8%,50%,78% (active),80.8% (active)
CC(C)(C)c1ccc(CN2CCN(C(c3ccccc3)c3ccc(Cl)cc3)CC2)cc1 (configuration not stated),20%,52%,15.7%,5%,17%,1.45%,27%,81% (active),-10.8%,-4%,21%,-8%,42%,73% (active),-4.4%,35%,61%,52.5%
O=C1C2=C(Nc3cc([N+](=O)[O-])ccc3N2)OC1c1c2ccccc2cc2ccccc12 (configuration not stated),89% (active),98% (active),93.5% (active),70% (active),99% (active),66.4%,70% (active),99% (active),96% (active),62%,98% (active),35.5%,34%,99% (active),78.4% (active),92% (active),99% (active),93.6% (active)
Nc1nc2nn(-c3ccc(C(=O)O)cc3)nc2c(=O)[nH]1,2%,9%,16.6%,3%,1%,30.8%,-4%,3%,9.3%,4%,1%,-7.05%,-2%,-3%,39.8%,3%,9%,67.9%
O=C(NCCN1CCN2Cc3[nH]c4ccccc4c3CC2C1)c1ccc(Cl)cc1 (configuration not stated),9%,50%,51.6%,10%,40%,46.8%,1%,50%,61%,27%,72% (active),55.6%,26%,53%,50.5%,8%,60%,53.5%
O=C(/C=C/C(=O)OCCCl)OCCCl,5%,95% (active),69.2%,-24%,85% (active),82.2% (active),4%,62%,92.5% (active),4%,27%,-22.8%,46%,91% (active),71.2% (active),4%,95% (active),95.2% (active)
O/N=C(/C[n+]1csc2ccccc21)c1ccccc1,-6%,82% (active),35.3%,-8%,34%,79.5% (active),-9%,87% (active),73.7% (active),-6%,32%,37%,12%,76% (active),76.8% (active),1%,88% (active),48%
O=C(CCSCCC(=O)NNc1ccccc1)NNc1ccccc1,4%,32%,24.4%,-1%,28%,3.5%,4%,37%,20.4%,6%,23%,23.4%,7%,44%,-14.7%,15%,58%,35.9%
